Test results taken from paper PMC5540273 (PLoS ONE, 2017).

Columns and labels:
Conditions in all cases: concentration: 1 μM, replicates: in singlicate; n = 1
SRPK2 = test system: SRPK2
SRPK3 = test system: SRPK3
STK16 = test system: STK16
STK33 = test system: STK33
STK35 = test system: STK35
STK36 = test system: STK36
STK39 = test system: STK39
SYK = test system: SYK
SgK110 = test system: SgK110
TAK1 = test system: T1, TAK1
T1 construct: gene MAP3K7
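Further: KINOMEscan kinase panel screen.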

Q: Which “%Inh” value (SRPK2) does the source give for `CC(=O)c1cccc(NC(=O)NC2CCN(c3ccnc(Nc4ccc(F)cc4)n3)C2)c1` (centres unmarked) [GSK1379710] here?
A: 28%

Q: And the “%Inh” value (SRPK3)?
A: 0%

Q: What about the “%Inh” value (STK16) of the same compound?
A: 1%

Q: What about the “%Inh” value (STK33) of the same compound?
A: 6%

Q: What about the “%Inh” value (STK35) of the same compound?
A: 1%

Q: And the “%Inh” value (STK36)?
A: 0%

Q: And the “%Inh” value (STK39)?
A: 25%

Q: What about the “%Inh” value (SYK) of the same compound?
A: 29%

Q: What about the “%Inh” value (SgK110) of the same compound?
A: 0%

Q: And the “%Inh” value (TAK1)?
A: 0%

Q: Which “%Inh” value (SRPK2) does the source give for `COc1nccc(-c2c(-c3ccc(F)cc3)ncn2CCCN2CCOCC2)n1` [SB-282852] here?
A: 26%

Q: And the “%Inh” value (SRPK3)?
A: 23%

Q: And the “%Inh” value (STK16)?
A: 9%

Q: And the “%Inh” value (STK33)?
A: 0%

Q: And the “%Inh” value (STK35)?
A: 0%

Q: What about the “%Inh” value (STK36) of the same compound?
A: 0%

Q: What about the “%Inh” value (STK39) of the same compound?
A: 6%

Q: And the “%Inh” value (SYK)?
A: 0%

Q: And the “%Inh” value (SgK110)?
A: 0%

Q: What about the “%Inh” value (TAK1) of the same compound?
A: 43%

Q: Which results are given for `Cl.Cl.Cl.N#Cc1ccc(CCNc2nccc(-c3cccc(CN4CCNCC4)c3)n2)cc1` [GSK2137462]?
A: %Inh (SRPK2): 0%; %Inh (SRPK3): 0%; %Inh (STK16): 22%; %Inh (STK33): 100%; %Inh (STK35): 0%; %Inh (STK36): 0%; %Inh (STK39): 0%; %Inh (SYK): 9%; %Inh (SgK110): 23%; %Inh (TAK1): 4%

Q: Which results are given for `CC(=O)c1c(C)c2cnc(Nc3ccn(C)n3)nc2n(C2CCCC2)c1=O`?
A: %Inh (SRPK2): 0%; %Inh (SRPK3): 0%; %Inh (STK16): 55%; %Inh (STK33): 0%; %Inh (STK35): 5%; %Inh (STK36): 0%; %Inh (STK39): 0%; %Inh (SYK): 0%; %Inh (SgK110): 0%; %Inh (TAK1): 11%

Q: For `COc1ccc(Nc2nccc(N3CCC(NC(=O)c4cc5ccccc5s4)C3)n2)cc1` (centres unmarked) [GSK1379738], which “%Inh” value (SRPK2) is on record?
A: 0%

Q: What about the “%Inh” value (SRPK3) of the same compound?
A: 0%

Q: And the “%Inh” value (STK16)?
A: 19%

Q: And the “%Inh” value (STK33)?
A: 0%

Q: What about the “%Inh” value (STK35) of the same compound?
A: 0%

Q: What about the “%Inh” value (STK36) of the same compound?
A: 0%

Q: What about the “%Inh” value (STK39) of the same compound?
A: 0%

Q: What about the “%Inh” value (SYK) of the same compound?
A: 13%

Q: What about the “%Inh” value (SgK110) of the same compound?
A: 0%

Q: And the “%Inh” value (TAK1)?
A: 0%
